Screens: PubChem BioAssay, National Center for Advancing Translational Sciences (NCATS)
Sm TGR block: qHTS Assay for the Inhibitors of Schistosoma Mansoni Peroxiredoxins | Schistosoma mansoni thioredoxin glutathione reductase (TGR), Q962Y6 | purified TGR, DTNB reduction, TNB absorbance 405 nm | Potency, µM (series often up to 114 µM), for inactives: at the top dose activity change, negative = inhibition, actives largely listed as inhibitors | hit rate 3% among 360,000 | AID 485364, 2010; further: on the % scale 0 is the no-effect control and ±100 the full control effect; nearly all actives have a fitted effect of over 60% in size
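Kinetic colorimetric format: TGR-catalysed, NADPH-driven DTNB reduction monitored via TNB absorbance. Enzyme dispensed at 20 nM; compound exposure 15 min at room temperature before reaction start.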
RE007 growth inh: qHTS Assay for Inhibitors of the HIV-1 protein Vpr; S. pombe RE007 Vpr strain, BacTiter-Glo ATP luminescence, 24 h; Potency, µM (top dose mostly 92.2 µM), inactives show top-dose activity change, negative = less growth, actives largely listed as inhibitors; hit rate 0.21% among 360,000; active means well fitted falling curve with a large enough effect; inconclusive means small, poorly fitted or top-dose-only effect; inactive means no such curve, though single readings can be large or run the other way; further: on the % scale 0 is the no-effect control and ±100 the full control effect; nearly all actives have a fitted effect of over 50% in size
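Fission yeast strain RE007, carrying one chromosomally integrated HIV-1 vpr copy, was seeded at OD 0.01 in PMG+AL medium with 23 nL pinned compound. After 24 h at 30 °C and 99% humidity, viability was read by BacTiter-Glo luminescence.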
TbPYK inhibitor: qHTS of Trypanosoma Brucei Inhibitors. TbPYK enzyme, Kinase-Glo Plus ATP luminescence, 45 min. Potency, µM (titrated, usually from 76.8 µM), for the others: at the highest dose activity, negative = inhibition, actives largely listed as inhibitors. hit rate 0.12% among 410,000. AID 624173, 2012; further: on the % scale 0 is the no-effect control and ±100 the full control effect; nearly all actives have a fitted effect of over 50% in size
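In this concentration-response screen, enzyme-free wells defined baseline while DMSO plates tracked drift. Each reaction combined TbPYK, substrate, compound and 130 uM ADP for 45 min at room temperature. Kinase-Glo Plus luminescence gave the signal.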
SARS PLpro yeast: qHTS of Yeast-based Assay for SARS-CoV PLP | S. cerevisiae expressing SARS-CoV PLpro, growth rescue | Potency, µM (highest dose often 32.9 µM), for the others: at the highest dose activity, positive = growth rescue, most hits filed as activators | hit rate 0.19% among 330,000; calls by dose curve; further: 0% is about no effect; nearly all actives have a fitted effect of over 55% in size
AmpC no deterg: qHTS Inhibitors of AmpC Beta-Lactamase (assay without detergent) | P00811 | AmpC nitrocefin hydrolysis, absorbance 480 nm, 0.0001% Triton | hit rate 0.52% among 330,000 | Potency, µM (highest dose often 57.1 µM), inactives show at the highest dose activity change, negative = inhibition, actives largely listed as inhibitors;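 further: plate controls were no compound for no effect and no enzyme for full effect; nearly all actives have a fitted effect of over 20% in size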
Target sequence (P00811 whole entry, looked up): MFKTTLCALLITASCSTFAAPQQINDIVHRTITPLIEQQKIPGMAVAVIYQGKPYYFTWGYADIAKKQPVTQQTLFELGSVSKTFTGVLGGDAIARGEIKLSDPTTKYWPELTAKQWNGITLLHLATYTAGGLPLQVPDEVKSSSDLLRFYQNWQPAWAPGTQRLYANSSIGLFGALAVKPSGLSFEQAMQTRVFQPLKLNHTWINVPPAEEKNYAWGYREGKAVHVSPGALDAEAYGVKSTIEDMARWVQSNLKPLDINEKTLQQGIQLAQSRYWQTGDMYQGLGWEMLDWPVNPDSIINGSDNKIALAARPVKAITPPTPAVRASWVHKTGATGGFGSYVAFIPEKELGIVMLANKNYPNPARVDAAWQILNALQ
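20 mM phosphate pH 7.0 + 0.01% (detergent screen) or 0.0001% Triton X-100; 5.3 nM AmpC reagent; cpd preinc 15 min RT; nitrocefin (800 uM stock) to start; A480 q20 s × 4 min; Activity was normalised to no-enzyme and no-compound control wells.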
AmpC detergent: qHTS Inhibitors of AmpC Beta-Lactamase (assay with detergent); P00811; AmpC hydrolysis of nitrocefin, absorbance 480 nm, 0.01% Triton; Potency, µM (titrated, usually from 114 µM), for the others: at the highest dose activity change, negative = inhibition, usual class: inhibitors; hit rate 0.041% among 370,000;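 further: 0% = no-compound wells and -100% = no-enzyme wells; nearly all actives have a fitted effect of over 25% in size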
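AmpC (5.3 nM in the dispensed reagent) in 20 mM phosphate pH 7.0 with 0.01% (detergent screen) or 0.0001% Triton X-100 was preincubated with compounds for 15 min at room temperature. Nitrocefin was then added from an 800 uM solution, and hydrolysis was followed at 480 nm.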
* marks the source's active call; other numbers are inactive results; ? = inconclusive; · = no result shown; ! = not confirmed by another sample; [ ] = dose if it differs, or a comment. This is a sample that favours compounds with a hit; in the whole collection about 3.3% have one here. Unless noted, the call rests on the fitted dose curve; in most records, active means well fitted curve in the direction sought with a large enough effect; inconclusive means small, poorly fitted or top-dose-only effect, or another doubt; inactive means no such curve, though single readings can be large; an effect the other way counts as inactive or inconclusive. Potency means the concentration at half of the fitted maximal effect.

SMILES	Sm TGR block	RE007 growth inh	TbPYK inhibitor	SARS PLpro yeast	AmpC no deterg	AmpC detergent
CNc1ccc(/C=C/C(=O)c2cccc3ccccc23)cc1[N+](=O)[O-]	0%	2%	-7%	9%	28µM*	-16%
Cc1ccc(OCC(=O)NCCNC(=O)c2ccco2)cc1C	-6%	-17%	-1%	-1%	-1%	-13%
Cc1ccc(O)c(-c2[nH]ncc2C(=O)c2ccc(Br)cc2)c1	-9%	3%	8%	-3%	5µM*	-1%
CC1CCN(S(=O)(=O)c2cc(C(=O)NCc3ccc(N(C)C)cc3)n(C)c2)CC1	-5%	·	-7%	·	·	-3%
CN1C(=O)c2ccccc2N(C)C1c1ccc2c(c1)OCO2 (stereo not given)	-2%	-13%	0%	9%	0%	-16%
Cc1oc(-c2ccccc2)nc1CS(=O)CC(=O)N1CCc2ccccc2C1 (stereo not given)	3.2µM*	-13%	-11%	-5%	29%	-19%
Oc1ccccc1C1Nc2cccc3cccc(c23)N1	18µM*	-7%	-10%	-11%	-36%	9%
Cc1cc(=O)n2[nH]c(-c3ccsc3-n3c(C)ccc3C)cc2n1	20µM*	-3%	-3%	2%	-8%	-8%
CCCCCOc1ccc(Cn2c(=O)oc3ccc(C)cc32)cc1OC	-4%	·	1%	·	·	21%
CSCCC(NS(=O)(=O)c1ccc2c(c1)oc(=O)n2C)C(=O)NCCc1ccc(C)cc1 (stereo not given)	3%	·	6%[15.4 µM]	·	·	2%
CC1(OC(=O)C2CCCC2)C(=O)C=C2C=C(c3ccsc3)N(Cc3ccco3)C=C2C1=O (stereo not given)	25µM*	-5%	-15%	3%	-2%	0%
Cc1ccccc1C(=O)NC(=S)NCCC1=CCCCC1	5µM*	-15%	8%	0%	-35%	7%
Cc1ccc(C)c(NC(=O)Cn2cc(C(=O)c3cccs3)c3ccccc32)c1	1%	·	-1%	·	·	17%
CCOc1ccc(CN2CCNC(=O)C2CC(=O)O)cc1 (stereo not given)	-3%	2%	7%	1%	-1%	-1%
COc1ccc(-n2c(CCC(=O)O)ccc2-c2ccccc2)cc1	40µM*!	-9%	-9%	1%	-11%	9%
CC(C(=O)N(C)C1CCS(=O)(=O)C1)N1C(=O)/C(=C/c2ccco2)SC1=S (stereo not given)	25µM*	-12%	-12%	9%	0%	-10%
CCCOc1ccc(C2c3c(oc4ccccc4c3=O)C(=O)N2CCCN2CCOCC2)cc1 (stereo not given)	35µM*	0%	-11%	0%	102%	0%
CC(COc1ccccc1)N(CCCl)Cc1ccccc1 (stereo not given)	25µM*	-12%	-3%	2%	-15%	-2%
CN1C(=O)N(C)C(=O)C2(Cc3ccccc3N3CCCC32)C1=O (stereo not given)	?	10%	-4%	1%	-2%	-6%
Cc1ccc(-c2cc(C(=O)N(C)CC(=O)Nc3ccccc3Br)c3ccccc3n2)o1	16µM*	-6%	-6%	1%	-40%	16%
CCn1ccc2cc(S(=O)(=O)N3CCCN(C(=O)Nc4cc(Cl)ccc4C)CC3)ccc21	9%	·	-2%	·	·	3%
O=C(CSc1nc(-c2ccco2)nc2cc(=O)[nH]n12)Nc1ccccc1F	-29%	·	-12%	·	·	-1%
Cc1cccc(NC(=O)C2C(c3ccccc3)C2(Cl)Cl)c1 (stereo not given)	0%	-1%	0%	-5%	-52%	-2%
Cc1ccc(-c2nc(CS(=O)(=O)CC(=O)NC3CCCCC3C)c(C)o2)cc1 (stereo not given)	35µM*	17%	-7%	7%	2%	-15%
CCOc1cc(C2Nc3ccccc3C(=O)N2c2ccccc2)ccc1O (stereo not given)	2%	-5%	-2%	-3%	-38%	?
SMILES	Sm TGR block	RE007 growth inh	TbPYK inhibitor	SARS PLpro yeast	AmpC no deterg	AmpC detergent
Cc1ccc(/C=N/n2c(-c3ccccc3)csc2=S)cc1	·	·	-8%	·	·	·
C=CCOc1ccc2ccccc2c1/C=N/O	1%	32µM*	4%	-13%	-27%	?
Cc1ccc(C)c(N2CCN(C(=O)Cn3cccc3)CC2)c1	40µM*	-21%	0%	-7%	0%	?
CC(=O)c1cccc(N(CC(=O)N2CCCC2)S(C)(=O)=O)c1	45µM*	-2%	-2%	-1%	-6%	?
O=C(CN1CCCN(Cc2ccc(F)cc2)S1(=O)=O)NCc1ccccc1Cl	-5%	·	0%[15.4 µM]	·	·	11%
COc1ccc(N2CCN(C(=O)CS(=O)(=O)c3cccc4nsnc34)CC2)cc1	50µM*	·	0%	·	·	-7%
COC(=O)C1=C(C(=O)OC)C2c3ccccc3C1c1ccccc12	·	10%	-2%	·	·	·
O=c1c2ccccc2sn1-c1ccc(Cl)cc1Cl	·	45µM*	18µM*	·	·	·
c1cnc2cc3c(cc2n1)C1CNCC3C1	·	·	0%[157 µM]	·	·	·
CCCCN(C(=O)CCOc1ccc(OCC)cc1)c1c(N)n(Cc2ccccc2)c(=O)[nH]c1=O	·	0%	-1%	·	·	·
CC(/C=N/n1c(COc2ccccc2)n[nH]c1=S)=C\c1ccco1	-19%	15%	-38%	1%	-48%	-5%
CCOC(=O)/C(=C/c1ccc(OC(=O)c2ccncc2)cc1)C(C)=O	?	-17%	-12%	-11%	4%	-4%
Cc1ccc2cc(C(c3nnnn3C(C)(C)C)N3CCCCCC3)c(=O)[nH]c2c1 (stereo not given)	11µM*	-16%	3%	4%	-3%	-17%
CCC(CC)C(=O)NCCc1cc2c(OC)ccc(OC)c2[nH]c1=O	5%	1%	-8%	-1%	-20%	-1%
CCCn1c(=O)c2sccc2n2c(CCCC(=O)N3CCN(c4ccc(OC)cc4)CC3)nnc12	-8%	·	4%	·	·	2%
O=C(NCc1cccc(F)c1)c1ccc(-n2cnc3cccnc32)cc1	-6%	·	4%[15.4 µM]	·	·	-2%
N#Cc1c(Cl)nc(N/N=C/c2ccccc2)c(Cl)c1Cl	-29%	-1%	-8%	-16%	-39%	-18%
COC(=O)C1=C(C(=O)OC)C(c2ccccc2O)c2sc(=O)[nH]c2S1 (stereo not given)	40µM*	-18%	-15%	-5%	-23%	-13%
O=c1c2cc(NC(=S)NCc3cccnc3)ccc2nc2n1CCCCC2	56µM*	-7%	8%	-6%	-23%	-2%
COc1ccc(C2=NN(C(=O)c3cccs3)C(c3ccccc3OC)C2)cc1OC (stereo not given)	8%	1%	3%	1%	-8%	2%
Cc1c(N)nc([C@@H](CC(N)=O)NC[C@H](N)C(N)=O)nc1C(=O)N[C@H](C(=O)N[C@H](C)[C@H](O)[C@H](C)C(=O)N[C@@H](C(=O)NCCc1nc(-c2nc(C(=O)NCCC[S+](C)C)cs2)cs1)[C@H](C)O)[C@H](O[C@@H]1O[C@@H](CO)[C@@H](O)[C@H](O)[C@@H]1O[C@H]1O[C@H](CO)[C@H](O)[C@H](OC(N)=O)[C@@H]1O)c1cnc[nH]1	·	·	8%	·	·	·
